For orientation: AC50 means the concentration at which the activity in the assay is half-maximal.

The source of these data is PubChem BioAssay (EPA / NIEHS).

The source made the active and inactive calls. Rule for the calls: active = hit-call score of the fitted dose curve at least 0.9, where 1 is the maximum; inactive = score below 0.9.

The nature of the test: CEETOX_H295R_CORTIC: CeeTox H295R High-throughput Steroidogenesis Assay for Corticosterone (CORTIC) (AID 2283437).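 Note: corticosterone secreted into medium quantified by mass spectrometry.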 The settings on record: actives raise or lower the signal. How it is done: CEETOX_H295R is a cell-based, multiplexed-readout assay that uses H295R, a human adrenal gland cell line, with measurements taken at 48 hours after chemical dosing in a 96-well plate.CEETOX_H295R_CORTIC is one of 23 assay component(s) measured or calculated from the CEETOX_H295R assay. It is designed to make measurements of hormone induction, a form of inducible reporter, as detected with absorbance signals by HPLC-MS-MS technology.Data from the assay component CEETOX_H295R_CORTIC was analyzed into 1 assay endpoint. This assay endpoint, CEETOX_H295R_CORTIC, was analyzed with bidirectional fitting relative to DMSO as the negative control and baseline of activity. Using a type of inducible reporter, gain or loss-of-signal activity using HPLC-MS-MS was used to understand synthesis of Corticosterone in H295R cell line at 48hr of chemical exposure. To generalize the intended target to other relatable targets, this assay endpoint is annotated to the steroid hormone intended target family, where the subfamily is glucocorticoids.
Cell culture and media preparation procedures were conducted in accordance with OECD Test No. 456 guidelines, with minor modifications. H295R cells (ATCC CRL-2128) were expanded for 5 passages and frozen in batches in liquid nitrogen. Prior to the steroidogenesis assay, H295R cells were thawed and passed at least 4 times. The maximum passage was 10. Cells were maintained in a 1:1 mixture of DMEM/F12 supplemented with 5ml/L ITS+ Premix (BD Bioscience) and 12.5 ml/L Nu-Serum (BD Bioscience). After seeding cells into 96-well plates at 50-60% confluency, cells were allowed to adhere overnight. Prior to chemical testing, culture medium was replaced with 175 uL medium containing 10 uM forskolin to stimulate steroidogenesis for 48 hours. Following prestimulation, forskolin medium was replaced with medium containing test chemical solubilized in DMSO (ensuring a final concentration of 0.1% DMSO). Test chemicals were incubated for 48 hours, then the medium was removed and split into 2 vials containing approximately 75uL each, and stored at -80 C prior to hormone analysis. For steroid quantification, media samples were shipped to OpAns, LLC (Durham, NC) on dry ice, and samples were thawed to room temperature prior to liquid-liquid extraction. Steroid hormones were extracted from media samples using methyl tertbutyl ether (MTBE). An extra derivatization with dansyl chloride was included for estrogen (estrone and estradiol) detection only. Steroid hormones were separated by HPLC, eluted using a reverse phase C18 gradient with electrospray positive ionization, followed by quantification by tandem mass spectrometry (MS/MS). Data were acquired on a MassHunter Workstation Acquisition version B03.01 (Agilent Technologies, Inc.) and processed using MassHunter Quantitative Analysis for QQQ. Accuracy was determined for each hormone analyte from 3 standards to determine upper and lower limits of quantification (ULOQ and LLOQ, respectively) using a 7-point standard curve. Precision and accuracy of the extraction and quantification methods were calculated as the percent relative standard deviation (%RSD) of the spiked standards and percent spiked standard recovered, respectively. […] Test medium was removed following chemical exposure, and cell viability was evaluated in the same wells by MTT. MTT procedures were as follows: after removal of test medium, 500 uL of 0.5 mg/ml of 3-[4,5-dimethylthiazol-2-y]2,5-diphenyltetrazoliumbromide solution was added to the cells. Following a 4-hour incubation at 37 C and 5% CO2 to allow formazan-crystal formation, the MTT solution was removed and blue formazan salt crystals were solubilized using 500uL anhydrous isopropanol with shaking for 20 minutes. Absorbance was read at 570 and 650nm using a Packard Fusion microplate reader. Background correction of absorbance units was used to determine percent change relative to controls. […]
As for `Nc1ccc(Cl)cc1`, the result was inactive.

In the case of `Nc1ccc([N+](=O)[O-])cc1Cl`, the result was inactive.

In the case of `Oc1ccc(I)cc1`, the molecule was called inactive.

Consider `O=S(=O)(c1ccc(O)cc1)c1ccc(O)cc1`, for which the molecule was called inactive.

In the case of `CCCCOCCOP(=O)(OCCOCCCC)OCCOCCCC`, the outcome was inactive.

As to `COP(N)(=S)OC`, the result was inactive.

With `CC(=O)c1ccc(-c2ccccc2)cc1`, the half-maximal activity concentration (AC50) was 18.9 µM (active).

As for `Cc1ccc(N)cc1N`, the call was inactive.

For `CC(C)Nc1ccc(Nc2ccccc2)cc1`, the call was inactive.

As for `CCOP(=S)(OCC)SCn1nnc2ccccc2c1=O`, the molecule was classed as inactive.

As to `CCOP(=S)(NC(C)C)Oc1ccccc1C(=O)OC(C)C` (stereo unspecified), the concentration at half-maximal activity (AC50) is 6.94 µM (active).

As for `CCC(C)(C)c1ccc(O)cc1`, the result was inactive.

Take `CO/N=C(/C(=O)OC)c1ccccc1COc1ccccc1C`: the outcome was inactive.

With `c1ccc(OP(Oc2ccccc2)Oc2ccccc2)cc1`, the call was inactive.

With `O=S1(=O)OCC2C(CO1)C1(Cl)C(Cl)=C(Cl)C2(Cl)C1(Cl)Cl` (stereo unspecified), the outcome was inactive.

Turning to `CCNc1nc(Cl)nc(NC(C)(C)C)n1`, the outcome was inactive.

With `ClC(Cl)=C(c1ccc(Cl)cc1)c1ccccc1Cl`, the outcome was inactive.

Consider `CCCCc1ccc(O)cc1`, for which the concentration at half-maximal activity (AC50) is 28.3 µM (active).

Turning to `O=P(Oc1ccccc1)(Oc1ccccc1)Oc1ccccc1`, the molecule was called inactive.

In the case of `Nc1cc2c3c(c1)C(c1ccccc1)=N[C@@H](NC(=O)c1cccnc1)C(=O)N3CC2`, the AC50 was 18.3 µM (active).

On to `N#Cc1c(-c2ccc(Cl)cc2)[nH]c(C(F)(F)F)c1Br`, for which the half-maximal activity concentration (AC50) is 0.291 µM (active).
